Experimental findings from PubChem BioAssay (NCATS) are described below.

SMILES strings stand for the structures. Unmarked numbers belong to inactive results. Results filed as inconclusive are left out. Activity calls are given as the source filed them. Calls follow the shape of the dose curve; as a rule, active = well fitted curve in the direction sought with a large enough effect; inconclusive = small, poorly fitted or top-dose-only effect, or another doubt; inactive = no such curve, though single readings can be large; an effect the other way counts as inactive or inconclusive.

Assay [1] has as its target Voltage-gated inwardly rectifying potassium channel KCNH2 (Homo sapiens) (UniProt Q12809). As to the kind of experiment: qHTS Assay for Small Molecule Inhibitors of the Human hERG Channel Activity (AID 588834).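 Also: lower thallium flux fluorescence means stronger hERG block; nearly all actives have a fitted effect of over 50% in size.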 Also: potency is read from the fitted curve at half-maximal effect. Summed up: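 Step 1: BacMam hERG transduction of U2OS, 4 hrs RT. Step 2: overnight 37 °C, plate 2000 cells/well, 4 hr. Step 3: FluxOR load, compound 10 min, stimulate, read fluorescence.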
In general terms: qHTS replaces the single test concentration by a dilution series.

The target in assay [2] is Glutaminase kidney isoform, mitochondrial (Homo sapiens) (UniProt O94925). As to the kind of experiment: qHTS for Inhibitors of Glutaminase (GLS): LOPAC Validation (AID 624146). Also: nearly all actives have a fitted effect of over 60% in size. Also: potency is read from the fitted curve at half-maximal effect. Summed up: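 Two-point fluorescence kinetic (t0, 30 min RT) for hKGA; glutamate detected via glutamate oxidase–HRP–Amplex Red. Substrate: 1 mM L-glutamine solution; buffer 45 mM KH2PO4, pH 8.2.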
Sequence of Glutaminase kidney isoform, mitochondrial (Homo sapiens) (O94925 whole entry, looked up, canonical isoform): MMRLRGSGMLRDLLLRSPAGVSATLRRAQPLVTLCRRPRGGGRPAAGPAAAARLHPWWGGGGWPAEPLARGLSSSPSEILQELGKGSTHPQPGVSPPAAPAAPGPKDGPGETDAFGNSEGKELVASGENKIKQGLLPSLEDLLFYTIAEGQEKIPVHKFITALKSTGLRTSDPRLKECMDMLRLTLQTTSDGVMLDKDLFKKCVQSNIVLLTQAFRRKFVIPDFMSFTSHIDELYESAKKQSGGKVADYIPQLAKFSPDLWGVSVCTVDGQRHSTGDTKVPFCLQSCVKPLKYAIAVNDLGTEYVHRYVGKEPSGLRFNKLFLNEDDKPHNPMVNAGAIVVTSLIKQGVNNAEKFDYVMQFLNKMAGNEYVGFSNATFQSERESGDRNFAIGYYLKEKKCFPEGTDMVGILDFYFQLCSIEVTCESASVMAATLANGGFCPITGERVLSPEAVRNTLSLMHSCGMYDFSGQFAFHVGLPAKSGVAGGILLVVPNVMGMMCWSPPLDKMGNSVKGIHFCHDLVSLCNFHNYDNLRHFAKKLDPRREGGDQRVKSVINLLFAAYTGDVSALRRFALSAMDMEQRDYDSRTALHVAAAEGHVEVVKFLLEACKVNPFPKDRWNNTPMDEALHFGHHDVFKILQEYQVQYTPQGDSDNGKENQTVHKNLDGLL

The nature of assay [3]: qHTS of Trypanosoma Brucei Inhibitors: LOPAC Validation (AID 624147). Summed up: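 Assay buffer: 50 mM TEA pH 7.2, 100 mM KCl, 10 mM MgCl2, 0.05% BSA, 0.01% Tween-20. Pyruvate kinase from T. brucei plus substrate met compound, then ADP (130 uM final). Luminescence was read post 45 min RT.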
Assay [4] deals with Glucagon-like peptide 1 receptor (Homo sapiens) (UniProt P43220). As to the kind of experiment: qHTS of GLP-1 Receptor Agonists: LOPAC Validation (AID 624148).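 Also: luminescence from a luciferase reporter switched on by cAMP; higher luminescence signal means agonism.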 Summed up: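 Agonism scored as increased luciferase luminescence driven by cAMP in HEK293 clones carrying GLP-1R. Cells settled 12 hours, received compound for 4-6 hr at 37 deg C, 5% CO2, and were read after 12 min detection reagent at RT.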
Sequence of Glucagon-like peptide 1 receptor (Homo sapiens) (P43220 whole entry, looked up): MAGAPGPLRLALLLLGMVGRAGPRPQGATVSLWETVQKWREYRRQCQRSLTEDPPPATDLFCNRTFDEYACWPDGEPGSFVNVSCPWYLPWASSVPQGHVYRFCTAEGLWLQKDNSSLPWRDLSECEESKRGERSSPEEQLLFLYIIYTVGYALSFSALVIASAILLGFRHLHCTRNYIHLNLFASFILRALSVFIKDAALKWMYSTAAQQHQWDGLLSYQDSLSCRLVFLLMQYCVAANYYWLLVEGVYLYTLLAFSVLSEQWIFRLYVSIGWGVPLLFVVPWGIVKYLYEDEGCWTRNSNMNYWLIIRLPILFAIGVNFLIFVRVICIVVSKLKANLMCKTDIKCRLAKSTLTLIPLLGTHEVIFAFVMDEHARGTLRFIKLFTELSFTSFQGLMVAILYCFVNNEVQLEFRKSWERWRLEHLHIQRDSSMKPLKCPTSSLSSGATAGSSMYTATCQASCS

Assay [5] can be described thus: qHTS of Nrf2 Activators: LOPAC Validation (AID 624149). Summed up: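 Luciferase signal from ARE activation, read with Steady-Glo after 30 min at room temperature. Compounds were pin-transferred onto AREc32_Fluc cells (1000/well, OPTI-MEM/5% FBS, seeded overnight) and left 24 hr at 37 deg C.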
Assay [6] is described as follows: HTS Assay for Allosteric Antagonists of the Human D2 Dopamine Receptor: Hit Validation in HTRF (AID 624455). Also: potency is read from the fitted curve at half-maximal effect.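 Also: stable D1 dopamine receptor cell line scored for blocking the D1 response.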 Summed up: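 Inhibition of the D1-mediated response was measured by HTRF. Cells used were a line stably expressing the D1 dopamine receptor.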
On the technique in general: Time-resolved FRET reads energy transfer from a long-lived donor to a nearby acceptor.

Sequence of Voltage-gated inwardly rectifying potassium channel KCNH2 (Homo sapiens) (Q12809 whole entry, looked up): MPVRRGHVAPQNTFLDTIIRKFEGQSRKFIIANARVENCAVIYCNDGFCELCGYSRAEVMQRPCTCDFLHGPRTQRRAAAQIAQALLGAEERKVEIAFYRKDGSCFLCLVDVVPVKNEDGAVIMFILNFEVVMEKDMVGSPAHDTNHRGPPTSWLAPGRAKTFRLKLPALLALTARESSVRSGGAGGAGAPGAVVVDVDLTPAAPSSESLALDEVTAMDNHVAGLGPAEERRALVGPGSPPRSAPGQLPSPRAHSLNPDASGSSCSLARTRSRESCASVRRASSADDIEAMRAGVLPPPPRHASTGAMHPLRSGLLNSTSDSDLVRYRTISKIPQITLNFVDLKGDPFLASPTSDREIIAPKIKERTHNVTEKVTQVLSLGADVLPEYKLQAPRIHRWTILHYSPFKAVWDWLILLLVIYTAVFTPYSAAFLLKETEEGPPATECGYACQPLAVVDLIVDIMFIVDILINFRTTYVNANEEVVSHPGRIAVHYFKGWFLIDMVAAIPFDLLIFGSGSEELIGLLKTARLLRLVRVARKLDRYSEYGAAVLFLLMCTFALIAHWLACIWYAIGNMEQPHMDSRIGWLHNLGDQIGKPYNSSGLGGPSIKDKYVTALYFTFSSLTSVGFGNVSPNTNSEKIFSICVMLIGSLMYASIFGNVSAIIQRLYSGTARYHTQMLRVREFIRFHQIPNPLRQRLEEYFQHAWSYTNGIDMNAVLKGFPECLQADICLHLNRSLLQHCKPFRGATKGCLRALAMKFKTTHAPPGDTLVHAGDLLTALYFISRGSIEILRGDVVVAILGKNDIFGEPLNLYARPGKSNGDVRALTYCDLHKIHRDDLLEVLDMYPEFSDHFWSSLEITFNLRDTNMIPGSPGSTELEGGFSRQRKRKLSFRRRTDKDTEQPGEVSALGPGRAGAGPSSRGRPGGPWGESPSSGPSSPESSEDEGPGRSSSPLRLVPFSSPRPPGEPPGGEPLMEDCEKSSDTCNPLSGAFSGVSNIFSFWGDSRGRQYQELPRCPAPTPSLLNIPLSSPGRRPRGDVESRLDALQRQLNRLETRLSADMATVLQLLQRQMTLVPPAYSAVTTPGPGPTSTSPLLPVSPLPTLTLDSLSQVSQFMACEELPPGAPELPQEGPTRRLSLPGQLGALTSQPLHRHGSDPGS

As for `COC(=O)C1=C(C)NC(C)=C([N+](=O)[O-])C1c1ccccc1C(F)(F)F` (stereo not given), the Potency entry in assay [1], in assay [2], in assay [3], in assay [4], in assay [5] and in assay [6] was “inactive” each time.

Regarding `NCCCCN`, the Potency result in assay [1], in assay [2], in assay [3], in assay [4], in assay [5] and in assay [6] was “inactive” each time.

Consider `CC(C)Cn1c(=O)n(C)c(=O)c2[nH]cnc21`, for which the Potency entry in assay [1], in assay [2], in assay [3], in assay [4], in assay [5] and in assay [6] was “inactive” each time.

For the compound `CCCn1c(=O)c2c(ncn2C)n(CCC)c1=O`, the Potency result in assay [1], in assay [2], in assay [3], in assay [4], in assay [5] and in assay [6] was “inactive” in each case.

As for `Clc1nccc2c1ccc1ccccc12`, the Potency entry in assay [1], in assay [2], in assay [3], in assay [4], in assay [5] and in assay [6] was “inactive” in each case.

Consider `C[N+](C)(C)CC=O`, for which the Potency result in assay [1], in assay [2], in assay [3], in assay [4], in assay [5] and in assay [6] was “inactive” in each case.

In the case of `CC(=O)O[C@H]1CC2(C)[C@@H](C[C@@H](O)[C@H]3[C@@]4(C)CC[C@@H](O)[C@@H](C)[C@@H]4CC[C@@]32C)C1=C(CCC=C(C)C)C(=O)O` (stereo not given in full), the Potency entry in assay [1], in assay [2], in assay [3], in assay [4], in assay [5] and in assay [6] was “inactive” throughout.

As to `Nc1ccc2c3c(cccc13)C(=O)NC2=O`, the Potency in assay [1] is 5.01 µM (active). The Potency entry in assay [2], in assay [3], in assay [4], in assay [5] and in assay [6] was “inactive” in each case.

Consider `CCCn1c(=O)c2[nH]c(C3CCCC3)nc2n(CCC)c1=O`, for which the Potency entry in assay [1], in assay [2], in assay [3], in assay [4], in assay [5] and in assay [6] was “inactive” each time.

Consider `CCCCOC(=O)NS(=O)(=O)c1sc(CC(C)C)cc1-c1ccc(Cn2c(CC)nc3c(C)cc(C)nc32)cc1`, for which, in assay [1], the Potency was 14.1 µM (active). The Potency result in assay [2], in assay [3], in assay [4], in assay [5] and in assay [6] was “inactive” in each case.

On to `CCCCCCCCCC(=O)NC(CN1CCOCC1)[C@H](O)c1ccccc1` (stereo not given in full), for which the Potency in assay [1] was 12.6 µM (active). Besides, the Potency entry in assay [2], in assay [3], in assay [4], in assay [5] and in assay [6] was “inactive” each time.

With `CCC1(O)CC2CN(CCc3c([nH]c4ccccc34)[C@@](C(=O)OC)(c3cc4c(cc3OC)N(C=O)C3[C@]45CCN4CC=C[C@@](CC)([C@@H](OC(C)=O)[C@]3(O)C(=O)OC)[C@H]45)C2)C1` (stereo not given in full), the Potency entry in assay [1], in assay [3], in assay [4], in assay [5] and in assay [6] was “inactive” each time. The Potency in assay [2] was 7.08 µM (active).

In the case of `CC(N)(C(=O)O)c1ccc(C(=O)O)cc1` (stereo not given), the Potency result in assay [1], in assay [2], in assay [3], in assay [4], in assay [5] and in assay [6] was “inactive” throughout.

Consider `NCCS(=O)O`, for which the Potency result in assay [1], in assay [2], in assay [3], in assay [4], in assay [5] and in assay [6] was “inactive” in each case.

In the case of `c1ccc2c(c1)CC(N1CCN(c3cccc4c3OCCO4)CC1)C2`, the Potency in assay [1] is 15.8 µM (active). Further, the Potency entry in assay [2], in assay [3], in assay [4], in assay [5] and in assay [6] was “inactive” in each case.

For `Nc1ncnc2c1ncn2C1CCCO1` (stereo not given), the Potency entry in assay [1], in assay [2], in assay [3], in assay [4], in assay [5] and in assay [6] was “inactive” in each case.

For `N#Cc1cc2nc(O)c(O)nc2cc1[N+](=O)[O-]`, the Potency result in assay [1], in assay [2], in assay [3], in assay [4], in assay [5] and in assay [6] was “inactive” each time.

As for `COc1ccccc1N1CCN(CCCNc2c(C)c(=O)n(C)c(=O)n2C)CC1`, the Potency entry in assay [1], in assay [2], in assay [3], in assay [4], in assay [5] and in assay [6] was “inactive” throughout.

In the case of `CNC(=O)c1cc2c(cn1)[nH]c1ccccc12`, the Potency result in assay [1], in assay [2], in assay [3], in assay [4], in assay [5] and in assay [6] was “inactive” throughout.

Consider `C[C@H](NC(=O)/C(C#N)=C/c1ccc(O)c(O)c1)c1ccccc1`, for which the Potency result in assay [1], in assay [3], in assay [4], in assay [5] and in assay [6] was “inactive” each time. Besides, in assay [2], the Potency was 0.794 µM (active).

As to `O=c1[nH]c2cc(Cl)ccc2c(O)c1-c1ccc(Oc2ccccc2)cc1`, the Potency result in assay [1], in assay [2], in assay [3], in assay [4], in assay [5] and in assay [6] was “inactive” in each case.

For `c1ccc2nc(C3=NCCN3)ccc2c1`, the Potency entry in assay [1], in assay [2], in assay [3], in assay [4], in assay [5] and in assay [6] was “inactive” each time.

Turning to `N=C(N)c1ccc(N)cc1`, the Potency result in assay [1], in assay [2], in assay [3], in assay [4], in assay [5] and in assay [6] was “inactive” in each case.

For `O=C(O)c1cc2cc(F)ccc2[nH]1`, the Potency entry in assay [1], in assay [2], in assay [3], in assay [4], in assay [5] and in assay [6] was “inactive” each time.

In the case of `CCCC[C@@]1(C2CCCC2)Cc2cc(OCC(=O)O)c(Cl)c(Cl)c2C1=O`, the Potency entry in assay [1], in assay [2], in assay [3], in assay [4], in assay [5] and in assay [6] was “inactive” each time.

Regarding `N[C@H](C(=O)O)[C@H]1C[C@@H]1C(=O)O`, the Potency result in assay [1], in assay [2], in assay [3], in assay [4], in assay [5] and in assay [6] was “inactive” each time.

Regarding `NC(N)=NC(N)=Nc1ccccc1`, the Potency result in assay [1], in assay [2], in assay [3], in assay [4], in assay [5] and in assay [6] was “inactive” each time.

Regarding `CC(N)=NCCCC[C@@H](N)C(=O)O`, the Potency result in assay [1], in assay [2], in assay [3], in assay [4], in assay [5] and in assay [6] was “inactive” each time.

As for `NCCCNCCCCNCCCN`, the Potency result in assay [1], in assay [2], in assay [3], in assay [4] and in assay [5] was “inactive” each time. Further, the Potency in assay [6] is 4.61 µM (active).

As to `COCc1nc2c([nH]1)c(=O)n(C)c(=O)n2CC(C)C`, the Potency result in assay [1], in assay [2], in assay [3], in assay [4], in assay [5] and in assay [6] was “inactive” in each case.
